Data: PubChem BioAssay (Tox21)
Records with an inconclusive call do not appear. Some structures have more than one record in an assay (separate samples or runs), and their calls can disagree. Calls of active or inactive are those of the source. Unless noted, calls come from the whole dose curve; as a rule, active = well fitted curve in the direction sought with a large enough effect in the repeat runs; inconclusive = weak or mixed curves; inactive = no such curve, though single readings can be large; an effect the other way counts as inactive or inconclusive.

What was measured:
[1] = qHTS assay for small molecule agonists of the p53 signaling pathway (AID 651631; calls by dose curve; note: nearly all actives have a fitted effect of over 15% in size; note: potency is the fitted concentration of half-maximal effect)
Summary of the method: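 HCT-116 cells carrying a stable p53 response element–beta-lactamase reporter were plated, rested 5 h at 37 °C, then exposed to compound in DMSO for 16 h at 37 °C; reporter activity was read as FRET substrate fluorescence after 2 h at room temperature.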

[2] = qHTS assay for small molecules that induce genotoxicity in human embryonic kidney cells expressing luciferase-tagged ATAD5 - cell viability (AID 651634; calls by dose curve; note: nearly all actives have a fitted effect of over 25% in size; note: potency is the fitted concentration of half-maximal effect)
Summary of the method: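 Cells (HEK293T, luciferase-tagged ATAD5) are seeded at 2,000 per well, dosed with compound or DMSO vehicle, and incubated 15.5 hr at 37C and 5% CO2. CellTiter-Fluor is added for 30 min before fluorescence is measured.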

[3] = qHTS assay for small molecule disruptors of the mitochondrial membrane potential - cell viability (AID 720634; calls by dose curve; note: nearly all actives have a fitted effect of over 20% in size; note: potency is the fitted concentration of half-maximal effect)
Summary of the method: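 Cytotoxicity was measured by ATP quantitation in HepG2 wells that had first been treated with compound for 1 hr and stained with m-MPI dye; CellTiter-Glo incubation was 30 min at room temperature.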

[4] = qHTS assay for small molecule disruptors of the mitochondrial membrane potential (AID 720635); note: potency is the fitted concentration of half-maximal effect
Summary of the method: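 HepG2 cells (2,000/well) attached overnight at 37C, then took compound for 1 hr at 37C, 5% CO2. Mito-MPS dye was added for 30 min; fluorescence was read at 490/535 nm (monomers) and 540/590 nm (aggregates).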

[5] = qHTS assay to test for compound auto fluorescence at 590 nm (red) in HepG2 cells (AID 720674)
Summary of the method: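 Intrinsic compound fluorescence in the red window (Ex/Em 540/590 nm) is measured in attached HepG2 cells exposed for 1 hr, DMSO vehicle as baseline, benchmarked to Rose Bengal sodium.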

[6] = qHTS assay to test for compound auto fluorescence at 535 nm (green) in HepG2 cells (AID 720675)
[7] = qHTS assay to test for compound auto fluorescence at 460 nm (blue) in HEK293 cells (AID 720678); note: potency is the fitted concentration of half-maximal effect
Summary of the method: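 HEK293 cells (2,000 per well, medium with 10% dialyzed FBS) attached for 4-5 hr at 37C, then received compound and stood overnight at 37C, 5% CO2. Blue fluorescence was read at Ex/Em 405/460 nm and expressed relative to triamterene.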

[8] = qHTS assay to test for compound auto fluorescence at 590 nm (red) in HEK293 cells (AID 720679)
Summary of the method: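 HEK293 cells (2,000/well, medium with 10% dialyzed FBS) attached for 4-5 hr at 37C, received 23 nL compound and were incubated overnight at 37C, 5% CO2. Red fluorescence was then read at 540/590nm Ex/Em, referenced to Rose Bengal sodium.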

[9] = qHTS assay for small molecules that induce genotoxicity in human embryonic kidney cells expressing luciferase-tagged ATAD5 (AID 651632); note: nearly all actives have a fitted effect of over 15% in size; note: potency is the fitted concentration of half-maximal effect
Summary of the method: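 Cells were seeded at 2,000 per well, dosed with compound, and incubated 16 hr at 37C in 5% CO2. Luciferase activity was then quantified after a 30 min room-temperature incubation with Amplite.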

[10] = qHTS assay for small molecule agonists of the p53 signaling pathway - cell viability (AID 651633; calls by dose curve; note: nearly all actives have a fitted effect of over 30% in size; note: potency is the fitted concentration of half-maximal effect)
Summary of the method: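 p53RE-bla cells, seeded at 4,000 per well and rested 5 h at 37 C/5% CO2, received compounds in DMSO for 16 h at 37 C. CellTiter-Glo was then added, and luminescence was read after 30 min at room temperature to gauge cytotoxicity.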

Measured: Potency
Tags give direction and shape of the fitted curve or compound fluorescence and quenching.

NC(=S)N=Nc1ccc(NN=C(N)N)cc1
active: [2] 26.6 µM | [4] 2.98 µM
not listed: [9] | [10]
inactive: all other assays above

COC(=O)[C@@H](N)CS
not listed: [2] | [9] | [10]
inactive: all other assays above

COC(=O)[C@H]1[C@H]2C[C@@H]3c4[nH]c5ccccc5c4CCN3C[C@H]2C[C@@H](OC(=O)c2cc(OC)c(OC)c(OC)c2)[C@@H]1OC
active: [4] 3.35 µM
5.31 µM (active) and inactive: [10]
not listed: [1]
inactive: all other assays above

Cc1cc(/C=C/c2ccc3cc(N(C)C)ccc3[n+]2C)c(C)n1-c1ccccc1
inactive: [3] | [6] | [7]
active: [1] 9.02 µM | [10] 5.07 µM | [4] 1.43 µM

Nc1ncnc(Nc2ccc(Cl)cc2)n1
not listed: [3] | [4] | [9]
inactive: all other assays above

O=[N+]([O-])c1c(Cl)cccc1-c1c[nH]cc1Cl
active: [10] 33.5 µM | [3] 10.6 µM | [4] 2.98 µM
not listed: [1]
inactive: all other assays above

C[C@@H]1C[C@H]2[C@@H]3CCC4=CC(=O)C=C[C@]4(C)[C@@]3(F)[C@@H](O)C[C@]2(C)[C@@]1(O)C(=O)COC(=O)c1cccc(S(=O)(=O)O)c1
not listed: [4] | [6] | [9]
inactive: all other assays above

CC(=O)N[C@@H](C=O)[C@@H](O)[C@H](O)[C@H](O)CO
not listed: [1]
inactive: all other assays above

CC(=O)Oc1c(C)cc(OCC(O)CNC(C)C)c(C)c1C (stereo not given)
not listed: [6] | [9] | [10]
inactive: all other assays above

Nc1c(Br)cc(Br)cc1CNC1CCC(O)CC1 (stereo not given)
not listed: [4] | [9]
inactive: all other assays above

CCCC(=O)Nc1ncnc2c1ncn2[C@@H]1O[C@@H]2COP(=O)(O)O[C@H]2[C@H]1OC(=O)CCC
not listed: [9]
inactive: all other assays above

CCCCCCCCCCCCCCCC(=O)OC[C@@H](O)[C@H]1OC[C@H](O)[C@H]1O
not listed: [1]
inactive: all other assays above

O=C(OCc1ccccc1)c1cccnc1
active: [4] 23.7 µM
not listed: [1]
inactive: all other assays above

CC(=O)O[C@]1(C(C)=O)CC[C@H]2[C@@H]3CCC4=CC(=O)CC[C@]4(C)[C@@]3(F)[C@@H](O)C[C@@]21C
not listed: [1]
inactive: all other assays above

Cc1cc(Nc2ccccc2C(=O)O)ccc1Cl
active: [1] 15 µM | [10] 7.5 µM | [4] 11.9 µM
not listed: [6] | [9]
inactive: all other assays above

CC(/C=C/C=C(\C)C(=O)O[C@@H]1O[C@H](CO[C@@H]2O[C@H](CO)[C@@H](O)[C@H](O)[C@H]2O)[C@@H](O)[C@H](O)[C@H]1O)=C\C=C\C=C(C)\C=C\C=C(/C)C(=O)O[C@@H]1O[C@H](CO[C@@H]2O[C@H](CO)[C@@H](O)[C@H](O)[C@H]2O)[C@@H](O)[C@H](O)[C@H]1O
not listed: [1]
inactive: all other assays above

CC1=C(/C=C/C(C)=C/C=C/C(C)=C/C=C/C=C(C)/C=C/C=C(C)/C=C/C2=C(C)C[C@@H](O)CC2(C)C)C(C)(C)C[C@H](O)C1
inactive: [5] | [6] | [7] | [8]
active: [1] 29.8 µM

CN=C(NC)NCc1ccccc1
not listed: [1]
inactive: all other assays above

CSc1nc2cc(Oc3cccc(Cl)c3Cl)c(Cl)cc2[nH]1
active: [10] 10.6 µM | [2] 29.8 µM | [3] 2.11 µM | [4] 1.68 µM
not listed: [1]
inactive: all other assays above

O=C(Nc1ccc(O)cc1)c1ccccc1O
active: [4] 5.96 µM
not listed: [3] | [9]
inactive: all other assays above

CCCCC(=O)O[C@H]1CC[C@H]2[C@@H]3CCc4cc(O)ccc4[C@H]3CC[C@]12C
active: [3] 29.8 µM | [4] 18.8 µM
not listed: [2] | [9]
inactive: all other assays above

CC(NNC(=O)c1ccccc1)c1ccccc1 (stereo not given)
active: [4] 24.8 µM
not listed: [9] | [10]
inactive: all other assays above

CS(=O)(=O)OCC(O)C(O)COS(C)(=O)=O (stereo not given)
not listed: [1]
inactive: all other assays above

COCC(=O)Nc1cc(Sc2ccccc2)ccc1N=C(NC(=O)OC)NC(=O)OC
active: [2] 4.22 µM
not listed: [1]
inactive: all other assays above

Nc1ncnc2c1ncn2[C@@H]1O[C@H](COP(=O)(O)OP(=O)(O)OP(=O)(O)O)[C@@H](O)[C@H]1O
active: [1] 26.6 µM | [3] 9.44 µM
not listed: [4] | [9]
inactive: all other assays above

CC(=O)OCC(=O)[C@@]12OC3(CCCC3)O[C@@H]1C[C@H]1[C@@H]3CCC4=CC(=O)C=C[C@]4(C)[C@@]3(F)[C@@H](O)C[C@@]12C
active: [4] 29.8 µM
not listed: [9]
inactive: all other assays above

O=C(CCCCCCCCCCCCC1CCCC1)Nc1ccc(S(=O)(=O)c2ccc(NC(=O)CCCCCCCCCCCCC3CCCC3)cc2)cc1
not listed: [1]
inactive: all other assays above

CCOC(=O)[C@@H](N)CS
not listed: [1]
inactive: all other assays above

CCN(CC)c1ccc(C(=C2C=CC(=[N+](CC)CC)C=C2)c2ccccc2)cc1
active: [9] 2.37 µM | [10] 1.68 µM | [2] 7.5 µM | [4] 0.266 µM
not listed: [1]
inactive: all other assays above

COc1cc2c(cc1OC)[C@@H](c1ccccc1)CN(C)CC2
not listed: [4] | [9]
inactive: all other assays above

CCCCCCCCCCCCCCCCSCC(COC)COP(=O)([O-])OCC[N+](C)(C)C (stereo not given)
not listed: [4] | [9]
inactive: all other assays above

O=C(COc1ccc(Cl)cc1)OCCNC12CC3CC(CC(C3)C1)C2
not listed: [1]
inactive: all other assays above

CC(=O)OCC(=O)[C@@]1(O)[C@H](C)C[C@H]2[C@@H]3C[C@H](F)C4=CC(=O)C=C[C@]4(C)[C@H]3[C@@H](O)C[C@@]21C
not listed: [1]
inactive: all other assays above

CC(C)C(=O)OCC(=O)[C@@]12O[C@H](C3CCCCC3)O[C@@H]1C[C@H]1[C@@H]3CCC4=CC(=O)C=C[C@]4(C)[C@H]3[C@@H](O)C[C@@]12C
active: [4] 7.84 µM
not listed: [1]
inactive: all other assays above

C[C@]12CC[C@@H]3c4ccc(OC(=O)c5ccccc5)cc4CC[C@H]3[C@@H]1CC[C@@H]2O
active: [4] 2.98 µM
not listed: [1] | [6]
inactive: all other assays above

C[C@H](O)[C@H](O)[C@H]1CNc2nc(N)[nH]c(=O)c2N1
active: [7] 12.6 µM [fluorescent]
not listed: [1] | [6]
inactive: all other assays above

CC1(C)S[C@@H]2[C@H](NC(=O)C(N)c3ccccc3)C(=O)N2[C@H]1C(=O)OC1OC(=O)c2ccccc21 (stereo not given in full)
not listed: [1] | [4]
inactive: all other assays above

CN[C@@H]1[C@H](O[C@H]2[C@H](O[C@H]3[C@H](O)[C@@H](O)[C@H](N=C(N)N)[C@@H](O)[C@@H]3N=C(N)N)O[C@@H](C)[C@]2(O)CO)O[C@@H](CO)[C@H](O)[C@H]1O
not listed: [1] | [4]
inactive: all other assays above

O=C(O)CO.[NH2-].[NH2-].[Pt+2]
not listed: [1]
inactive: all other assays above

CC(=O)O[C@H]1CC[C@@]2(C)C(=CC[C@H]3[C@@H]4CC[C@H](C(C)=O)[C@@]4(C)CC[C@@H]32)C1
not listed: [1]
inactive: all other assays above

CCCCC[C@H](O)/C=C/[C@@H]1[C@H]2C/C(=C/CCCC(=O)O)O[C@H]2C[C@H]1O
not listed: [1] | [6]
inactive: all other assays above
